The panel holds about 83,000 compounds, 20% with a hit somewhere; the sample as a whole holds those more often.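 Treatment: one concentration, 48 hours, 96-well format. Scoring: percent growth, with anything below 10 considered active.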 Active and inactive are the calls of the source.
How the values were obtained:
Test in all cases: NCI-60 one-dose screen, 48 h (100 = growth as untreated, 0 = no growth, -100 = all killed)
Conditions in all cases: 10 µM unless noted
NCI-H23 lung = system: NCI-H23 lung
NCI-H226 lung = system: NCI-H226 lung
NCI-H322M lung = system: NCI-H322M lung
HOP-62 NSCLC = system: HOP-62 NSCLC
NCI-H460 lung = system: NCI-H460 lung
NCI-H522 lung = system: NCI-H522 lung
A549/ATCC NSCLC = system: A549/ATCC NSCLC
786-0 renal = system: 786-0 renal
COLO 205 colon = system: COLO 205 colon
DU-145 prostate = system: DU-145 prostate
K-562 leukemia = system: K-562 leukemia
MALME-3M melanoma = system: MALME-3M melanoma
MDA-MB-231 breast = system: MDA-MB-231 breast
RXF 393 renal = system: RXF 393 renal
SF-268 CNS = system: SF-268 CNS
SF-295 CNS = system: SF-295 CNS
SF-539 CNS = system: SF-539 CNS
UACC-257 melanoma = system: UACC-257 melanoma
M14 melanoma = system: M14 melanoma

Measured: growth

CC1=C(C#N)C(=O)NC(C)C1 (stereo not drawn)
inactive: NCI-H23 lung 92.8% | NCI-H226 lung 111% | NCI-H322M lung 106% | HOP-62 NSCLC 99.4% | NCI-H460 lung 107% | NCI-H522 lung 107% | A549/ATCC NSCLC 95.3% | 786-0 renal 97.6% | COLO 205 colon 108% | DU-145 prostate 111% | K-562 leukemia 116% | MALME-3M melanoma 102% | MDA-MB-231 breast 105% | RXF 393 renal 107% | SF-268 CNS 104% | SF-295 CNS 99.9% | SF-539 CNS 97.9% | UACC-257 melanoma 102% | M14 melanoma 96.2%

COc1ccc(-c2nc(SCCC(C)C)nc(Nc3ccc(F)c(Cl)c3)c2C#N)cc1
inactive: NCI-H23 lung 90.2% | NCI-H226 lung 65.8% | NCI-H322M lung 63.2% | HOP-62 NSCLC 88.7% | NCI-H460 lung 24.1% | NCI-H522 lung 84.5% | A549/ATCC NSCLC 58.9% | 786-0 renal 45.4% | COLO 205 colon 70.8% | DU-145 prostate 97.7% | K-562 leukemia 56.2% | MALME-3M melanoma 84.2% | MDA-MB-231 breast 100% | RXF 393 renal 101% | SF-268 CNS 83% | SF-295 CNS 78% | SF-539 CNS 70.3% | UACC-257 melanoma 103% | M14 melanoma 95%

CCCCN(CCCC)C(=N)c1ccnc2ccccc12
inactive: NCI-H23 lung 108% | NCI-H226 lung 116% | NCI-H322M lung 110% | HOP-62 NSCLC 119% | NCI-H460 lung 108% | NCI-H522 lung 102% | A549/ATCC NSCLC 96.7% | 786-0 renal 115% | COLO 205 colon 125% | DU-145 prostate 117% | K-562 leukemia 110% | MALME-3M melanoma 98.8% | MDA-MB-231 breast 119% | RXF 393 renal 127% | SF-268 CNS 103% | SF-295 CNS 93.8% | SF-539 CNS 113% | UACC-257 melanoma 66.2% | M14 melanoma 110%

O=c1[nH]c2ccc(Br)cc2c2c1C(c1ccc(Cl)cc1)c1c(ncn3nc(-c4ccco4)nc13)O2 (stereo not drawn)
inactive: NCI-H23 lung 76.1% | NCI-H226 lung 65.5% | NCI-H322M lung 75.3% | HOP-62 NSCLC 50% | NCI-H460 lung 85.1% | NCI-H522 lung 69.4% | A549/ATCC NSCLC 74.8% | COLO 205 colon 91% | DU-145 prostate 90% | K-562 leukemia 80% | MALME-3M melanoma 77.5% | MDA-MB-231 breast 48.6% | RXF 393 renal 59.1% | SF-268 CNS 74.3% | SF-295 CNS 87.9% | SF-539 CNS 65.5% | UACC-257 melanoma 98.3% | M14 melanoma 74.9%

N/C(=N\C(N)=N\c1nc2ccccc2s1)c1cccc(Br)c1
inactive: NCI-H23 lung 77% | NCI-H226 lung 71.6% | NCI-H322M lung 81% | NCI-H460 lung 76.4% | NCI-H522 lung 80% | 786-0 renal 98.4% | COLO 205 colon 115% | DU-145 prostate 99.1% | K-562 leukemia 73.6% | MALME-3M melanoma 101% | MDA-MB-231 breast 73.4% | RXF 393 renal 95.5% | SF-268 CNS 101% | SF-295 CNS 76% | SF-539 CNS 98.6% | UACC-257 melanoma 103% | M14 melanoma 82%
active: HOP-62 NSCLC -0.459% | A549/ATCC NSCLC -40.6%

CCOc1cc2c(Cl)ncnc2c(OCC)c1OCC
inactive: NCI-H23 lung 79.6% | NCI-H226 lung 91.6% | NCI-H322M lung 65.4% | HOP-62 NSCLC 90.9% | NCI-H460 lung 99% | NCI-H522 lung 58.8% | A549/ATCC NSCLC 95.6% | 786-0 renal 105% | COLO 205 colon 95.8% | K-562 leukemia 19.5% | MALME-3M melanoma 83.8% | MDA-MB-231 breast 77.7% | SF-268 CNS 33.9% | SF-295 CNS 96.1% | SF-539 CNS 92.5% | M14 melanoma 73.7%
active: DU-145 prostate -56.1% | RXF 393 renal -5.68% | UACC-257 melanoma -17%

Fc1ccccc1-c1nc(-c2nc3cc(Cl)c(Cl)cc3[nH]2)c2ccccn12
inactive: NCI-H23 lung 69.2% | NCI-H226 lung 78.5% | NCI-H322M lung 67.8% | HOP-62 NSCLC 68.8% | NCI-H460 lung 57.3% | NCI-H522 lung 72.5% | A549/ATCC NSCLC 72.2% | 786-0 renal 86.4% | COLO 205 colon 89.6% | DU-145 prostate 51.5% | K-562 leukemia 73.1% | MALME-3M melanoma 34.5% | MDA-MB-231 breast 91.4% | RXF 393 renal 69.2% | SF-268 CNS 77.4% | UACC-257 melanoma 82.2% | M14 melanoma 71%

Cc1nn(-c2ccc(Cl)cc2)c2ncnc(N/N=C/c3cccc([N+](=O)[O-])c3)c12
inactive: NCI-H23 lung 94.3% | NCI-H226 lung 104% | NCI-H322M lung 96.4% | HOP-62 NSCLC 107% | NCI-H460 lung 77.8% | NCI-H522 lung 103% | A549/ATCC NSCLC 104% | 786-0 renal 96.4% | COLO 205 colon 95.3% | DU-145 prostate 68.7% | K-562 leukemia 17.4% | MALME-3M melanoma 97.2% | MDA-MB-231 breast 102% | RXF 393 renal 110% | SF-268 CNS 58% | SF-295 CNS 101% | SF-539 CNS 106% | UACC-257 melanoma 103%

— PubChem BioAssay (NCI)
